Source: PubChem BioAssay
A selection: hits, their analogues and other compounds. The true share with any hit is near 4.1%.
hcDAF12 agonist: H. contortus DAF-12 nuclear receptor activators, primary screen, cell-based, luminescence, HEK293, lit1-tk-luc reporter; 1.4% of 370,000 active; AID 652067, 2013; activation, % at 6.8 µM; HEK293 hcDAF-12 lit1-tk-luc reporter; 0% DMSO, 100% Δ7-dafachronic acid;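 active = activation above the mean of all tested compounds plus 3 SD, cut at about 5.5% in these data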;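 note: 100% = response to 3 µM Δ7-dafachronic acid high control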
hgDAF-12 ag: H. glycines DAF-12 receptor agonists, primary screen, cell-based, luminescence, HEK293, GAL4 fusion, UAS-luciferase. Nuclear hormone receptor DAF-12 (Heterodera glycines), GAL4 fusion. HEK293 GAL4-hgDAF12 UAS-luciferase reporter, agonist luminescence; normalized to butyrate control. activation, % at 6.8 µM. 1.8% of 370,000 active. AID 687014, 2013;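 active = activation above a cutoff set at the mean of all screened compounds plus 3 SD, cut at about 10% in these data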;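 note: 0% = DMSO wells and 100% = sodium butyrate wells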
DAX1 inh-1: DAX1 (NR0B1) inhibitors on StAR promoter, primary screen, cell-based, luminescence, SF-1 (NR5A1), full-length DAX-1. HEK293T StAR-luciferase reporter, SF-1/DAX-1 repression relief. inhibition, % at 6.8 µM. 1.1% of 370,000 active;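 active = inhibition above the mean over all tested compounds plus 3 SD, cut at about 3.6% in these data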;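 note: 0% = DAX-1 cells with DMSO and 100% = cells lacking DAX-1 with DMSO; higher inhibition means more luminescence from relief of DAX-1 repression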
ssDAF12 agonist: S. stercoralis DAF-12 nuclear receptor activators, primary screen, cell-based, luminescence, HEK293, GRIP1 co-expression, lit1-tk-luc; 1% of 370,000 active; HEK293 ssDAF-12/GRIP1 lit1-tk-luc reporter; % of 3 µM dafachronic acid response; activation, % at 6.8 µM; AID 652126, 2013; Nuclear hormone receptor DAF-12 (Strongyloides stercoralis);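 active = activation above the mean over all tested compounds plus 3 SD, cut at about 0.9% in these data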;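 note: 0% = DMSO-only wells and 100% = 3 µM delta7-dafachronic acid wells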
DAX1 inh-2: DAX1 (NR0B1) inhibitors, primary screen, cell-based, HEK293, Gal4-DAX1, luciferase luminescence; inhibition, % at 6.75 µM; 0.99% of 340,000 active; AID 504766, 2011; HEK293 Gal4-DAX1 luciferase reporter; Nuclear receptor subfamily 0 group B member 1 (Homo sapiens), P51843;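 active = inhibition above the mean over all tested compounds plus 3 SD, cut at about 4.2% in these data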;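 note: 0% = DAX1-transfected cells with DMSO and 100% = empty-vector control cells with DMSO; inhibition shows as a rise in luminescence from relieved DAX1 repression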
Target sequence (P51843 207-470 limits assumed): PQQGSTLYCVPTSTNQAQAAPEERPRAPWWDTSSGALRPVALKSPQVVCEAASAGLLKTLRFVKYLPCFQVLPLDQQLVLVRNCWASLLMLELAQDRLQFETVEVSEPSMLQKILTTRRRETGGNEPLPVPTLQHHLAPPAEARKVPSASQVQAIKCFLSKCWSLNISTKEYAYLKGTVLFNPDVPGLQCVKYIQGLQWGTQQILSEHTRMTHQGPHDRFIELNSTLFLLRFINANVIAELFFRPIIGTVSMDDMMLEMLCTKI
PolyA inhibitor: polyadenylation inhibitors in yeast reporter cells, primary screen, luminescence, S. cerevisiae; 0.02% of 300,000 active; activity score, % at 12 µM; S. cerevisiae SKY197-pL101 polyadenylation reporter, beta-gal luminescence; efflux-impaired pdr1/pdr3 knockout yeast; score 100 = 6 SD above DMSO;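 active = lowest replicate activity score at least 50, where 100 means six control SD above control mean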;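 note: yeast exposed to compound for 9 h at 30 °C; higher score means more reporter readthrough which indicates perturbed polyadenylation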
* marks the source's active call; other numbers are inactive results; x = no result shown.

SMILES	hcDAF12 agonist	hgDAF-12 ag	DAX1 inh-1	ssDAF12 agonist	DAX1 inh-2	PolyA inhibitor
C#CCN1CC(COc2ccccc2)Oc2cccc(Oc3ccc(OC)cc3)c2S1(=O)=O (stereo not given)	1.4	-0.6	0.1	-1.3	x	x
Cc1ccc(C(=O)C2CCN(CC(=O)NC(C)C)CC2)cc1	-1.4	-1.3	0.8	-1.9	x	x
CCC(CO)Nc1cccc2c1S(=O)(=O)N(Cc1cn(Cc3ccc(F)cc3)nn1)Cc1ccccc1O2 (stereo not given)	-2.4	-2.8	-0.9	-1.1	x	x
COc1cc(CCC(=O)NCc2ccc3c(c2)OCO3)cc(OC)c1OC	-1.5	1.2	-0.3	-1.6	-0.3	-5.2
COc1ccc(/C=C/c2nc(-c3ccccc3O)n[nH]2)cc1OC	0.3	11.6*	3.0	-1.0	1.9	-3.8
COc1cccc(/C=N/NC(=O)c2ccoc2C)c1O	0.7	6.8	0.0	-0.5	2.2	0.7
CCN1CCN(c2ccc(NC(=O)c3ccco3)cc2Cl)CC1	0.6	6.7	0.8	-0.1	0.8	-1.7
Nc1c(C(=O)CSc2nc3ccccc3o2)c(=O)[nH]c(=O)n1C1CC1	-1.6	-6.2	4.4*	-1.3	-1.7	x
C[C@H](CO)N1C[C@H](C)[C@H](CN(C)C(=O)Cc2ccncc2)Oc2ncc(Br)cc2C1=O	-1.6	-4.1	3.8*	-1.5	0.9	x
CCOC(=O)c1ccccc1NC(=O)c1ccc2nc[nH]c2c1	-1.7	-1.5	-0.8	-1.6	-1.3	-9.7
COc1ccc(Cc2c(-c3cccc(Cl)c3)nc3ccc(Br)cn23)c(C)c1	-0.1	5.9	2.8	-1.1	x	x
O=C(c1cc(-c2ccc(Cl)cc2)on1)N1CCOCC1	3.7	12.2*	4.0*	0.0	0.8	5.4
COC(=O)[C@]12C[C@H](CC(=O)NCc3cccs3)C(=O)N(CCC3=CCCCC3)C1=C[C@H](COCc1ccccc1)O[C@@H]2C	-0.5	2.2	-0.4	-0.9	x	x
O=C(Cn1nnc(-c2ccccc2Cl)n1)N1CCCCC1	0.5	6.6	1.3	-0.1	4.6*	5.1
CC(=O)Oc1ccc(/C(C)=N\N2CCN(Cc3ccc(Cl)cc3)CC2)cc1	-0.3	-1.9	-0.8	-1.0	-0.3	4.3
O=c1c(C=NCc2ccccc2)c(NCc2ccccc2)nc2ccccn12	0.2	-0.8	-0.6	-1.2	4.5*	-20.2
CC(=O)N1c2ccc(S(=O)(=O)N3CCC(C(=O)N4CCN(c5ccc(Cl)cc5)CC4)CC3)cc2CC1C (stereo not given)	-5.3	-8.0	-1.4	-1.7	-1.4	-2.0
NC(=O)C1(N2CCCCC2)CCN(S(=O)(=O)c2cc(Cl)ccc2Cl)CC1	2.0	-1.2	0.8	-0.5	4.6*	-12.5
COC(=O)c1ccc(S(=O)(=O)N2CCC(NC(=O)Cc3cccc(C)c3)CC2)cc1	-1.6	1.8	-0.4	-1.0	x	x
COc1cccc(C2=NNC(=NCc3ccccc3)SC2)c1	0.7	13.1*	2.4	-0.8	0.1	-7.6
O=P(c1ccccc1)(c1ccccc1)C1CCCO1 (stereo not given)	-0.4	-2.0	0.6	-1.4	4.3*	x
CCC1=NN2C(=N)/C(=C\c3cccn3-c3ccc(Br)cc3)C(=O)N=C2S1	-0.3	1.0	0.1	-0.9	4.7*	-7.5
COc1cc(C2C3=C(COC3=O)OC(C)(C)Oc3cc4c(cc32)OCO4)cc(OC)c1OC (stereo not given)	-0.9	-5.2	4.1*	-0.4	-0.1	x
Cc1nnc(N2CCOCC2)c2nn(-c3ccccc3)c(C)c12	-1.0	-1.4	-0.6	-1.8	0.8	8.4
Cn1ccnc1SCC(=O)c1ccc2ccccc2c1	4.9	12.8*	3.5	0.9	2.1	-9.7
CCSc1nnc(NC(=O)CC(C)C)s1	1.2	1.6	0.7	-2.0	6.4*	9.1
CC(=O)C(C(c1ccccc1)N1CCCc2ccccc21)N1CCOCC1 (stereo not given)	3.2	0.3	0.2	1.1*	-0.1	x
